Shown are actives, neighbours in structure and some others; about 12% of the full set was active somewhere.
Arbovirus anti: antivirals against arbovirus infection, primary screen, cell-based, full library, 10K replicate subset | 200,000 tested, 0.37% active | inhibition, % at 10 µM | arbovirus infection cell-based antiviral screen; in the data active means inhibition above about 30%
CHOP inhibitor: inhibitors of CHOP promoter induction, primary screen, cell-based, unfolded protein response, luciferase reporter | 220,000 tested, 3.8% active | CHO-K1 CHOP-promoter luciferase, tunicamycin-induced, 15-18 h | inhibition, % at 10 µM | AID 2732, 2010;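 active means compounds that reduced the stress-induced luciferase reporter signal by more than about 70% of percent inhibition, limit read from the data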;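 further: 0% = tunicamycin plus vehicle and 100% = wells without tunicamycin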
WT yeast gro inh: growth inhibition of WT strain, primary screen, mitochondrial fusion inhibitor project, WT and mutant strains, chemical genetic. mitochondrial fusion phenotypic screen. inhibition, % at 10 µM. 190,000 tested, 2.1% active. AID 1362, 2008; in the data active means inhibition above about 58%; tested in S. cerevisiae
Lmaj promast: Leishmania major promastigote growth inhibition, primary screen; 200,000 tested, 9% active; Leishmania major promastigotes, resazurin fluorescence viability; inhibition, % at 10 µM; in the data active means inhibition above about 50%;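 further: promastigotes grown with compound for 44 hours at 28 °C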
Active calls of the source: *.

`COCCCNC(=O)COc1ccc(S(=O)(=O)NCc2ccccc2)cc1Cl` gave Arbovirus anti 13, CHOP inhibitor 23, WT yeast gro inh 10 and Lmaj promast -5.
Screening CCOC(=O)C1(Cc2cccc(Cl)c2)CCCN(C2CCN(C(C)=O)CC2)C1 (stereo not given) returned Arbovirus anti -4, CHOP inhibitor 6, WT yeast gro inh 5 and Lmaj promast 83*.
Screening COCCN1C(=O)N[C@@H](c2ccccc2)C(C(C)=O)=C1C returned Arbovirus anti 6, CHOP inhibitor 8, WT yeast gro inh 10 and Lmaj promast -7.
For N#Cc1ccc(NC(=O)Nc2ccc(Cl)cc2)cc1 the results were Arbovirus anti -16, CHOP inhibitor 78*, WT yeast gro inh 63* and Lmaj promast 28.
`O=C(CCc1nnc(CCC2CCCCC2)o1)NCc1ccon1` gave Arbovirus anti 0, CHOP inhibitor -7, WT yeast gro inh -16 and Lmaj promast -1.
For CC(=O)c1cc(CN2CCN(C3CCCCC3)C(CCO)C2)cs1 (stereo not given) the results were Arbovirus anti -6, CHOP inhibitor -14, WT yeast gro inh 0 and Lmaj promast 18.
CC1CN(CCOCCSc2ccccc2)CC(C)O1 (stereo not given) was read as Arbovirus anti -5, CHOP inhibitor 10, WT yeast gro inh 12 and Lmaj promast 10.
For CCOC(=O)C1CCN(CCC(=O)Nc2cccc(Cl)c2C)CC1 the results were Arbovirus anti 11, CHOP inhibitor 45, WT yeast gro inh 3 and Lmaj promast 94*.
`O=S(=O)(c1cccc(F)c1)N1CCN(Cc2ccc3c(c2)OCO3)CC1` gave Arbovirus anti 2, CHOP inhibitor 30, WT yeast gro inh 12 and Lmaj promast 74*.
Cc1cc(/C=C2\C(=N)N3N=C(C(C)C)SC3=NC2=O)c(C)n1-c1ccccc1 was read as Arbovirus anti 4, CHOP inhibitor 30, WT yeast gro inh 0 and Lmaj promast 0.
Screening O=C1CCCC2=C1C(c1cccc(O)c1)c1c(ccc3ncccc13)N2 (stereo not given) returned Arbovirus anti -2, CHOP inhibitor -13, WT yeast gro inh 5 and Lmaj promast 3.
`COc1ccc(C2=NN(C(=O)CCCC(=O)O)C(c3cn(-c4ccccc4)nc3-c3ccccc3)C2)cc1` (stereo not given) gave CHOP inhibitor 36.
Fc1cccc(/C=N/Nc2ncnc3nc[nH]c23)c1 was read as Arbovirus anti -4, CHOP inhibitor -28, WT yeast gro inh 10 and Lmaj promast 29.
Screening CC1(C)C(=O)N(CCN2CCC(C(=O)c3ccc(F)cc3)CC2)c2ccccc21 returned CHOP inhibitor -13.
`COc1ccc2c(C)cc(Sc3nnnn3-c3ccccc3)nc2c1` gave Arbovirus anti 31*, CHOP inhibitor 19, WT yeast gro inh 13 and Lmaj promast 49.
For COc1ccc([N+](=O)[O-])cc1N(CC(O)CN1CCCCC1)S(=O)(=O)c1ccc(C)cc1 (stereo not given) the results were Arbovirus anti 15, CHOP inhibitor 3, WT yeast gro inh 2 and Lmaj promast 56*.
For CCN(CC)CCNC(=O)COc1ccc(Cl)cc1Cl the results were Arbovirus anti 5, CHOP inhibitor -21, WT yeast gro inh -33 and Lmaj promast 75*.
`CCOc1cccc2sc(NN)nc12` gave Arbovirus anti 38*, CHOP inhibitor -2, WT yeast gro inh 30 and Lmaj promast 5.
`CCCCOc1ccccc1Cn1c(=O)oc2ccc(C)cc21` gave Arbovirus anti 2, CHOP inhibitor 59, WT yeast gro inh 25 and Lmaj promast 17.
For COc1ccc(C(=O)N2CCN(c3ccc([N+](=O)[O-])c(NCCc4ccc(OC)c(OC)c4)c3)CC2)cc1 the results were Arbovirus anti -2, CHOP inhibitor 81*, WT yeast gro inh 6 and Lmaj promast 14.
CSc1ccc(C(=O)C2CCCN(C(=O)c3ccc4c(c3)no[n+]4[O-])C2)cc1 (stereo not given) was read as CHOP inhibitor 22.
For COc1cc(/C=C/C(=O)OCC(=O)c2c[nH]c3ccccc23)ccc1OC(F)F the results were Arbovirus anti 2, CHOP inhibitor 47, WT yeast gro inh 2 and Lmaj promast -4.
`Cc1ccc(NC(=S)NC2CCN(Cc3ccccc3)CC2)cc1C` gave Arbovirus anti 1, CHOP inhibitor 5, WT yeast gro inh 11 and Lmaj promast 94*.
`Cc1ccc(-c2nc3ccccc3o2)cc1NC(=S)NC(=O)c1cccs1` gave Arbovirus anti -11, CHOP inhibitor 82*, WT yeast gro inh -27 and Lmaj promast -4.
For CCN(CC)S(=O)(=O)c1ccc2c(c1)nc(SCC(=O)NC1CC1)n2-c1ccccc1OC the results were Arbovirus anti -3, CHOP inhibitor 18, WT yeast gro inh 12 and Lmaj promast 80*.

Bioassay records as filed in PubChem.
